In PubChem BioAssay (Tox21) one finds Potency and outcome data, which are given here for nine molecules.

A number with no mark means an inactive call. Inconclusive results are not listed. Calls of active or inactive are those of the source. Unless noted, the call rests on the fitted dose curve; in most records, active means well fitted curve in the direction sought with a large enough effect in the repeat runs; inconclusive means weak or mixed curves; inactive means no such curve, though single readings can be large; an effect the other way counts as inactive or inconclusive.

Assay [1] can be described thus: qHTS assay to identify small molecule antagonists of the estrogen receptor alpha (ER-alpha) signaling pathway using the BG1 cell line in the presence of 0.1 nM 17-beta-estradiol - cell viability counter screen (AID 1259241). Further: nearly all actives have a fitted effect of over 40% in size. Further: potency means the concentration at half of the fitted maximal effect. The procedure, abridged:
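VM7Luc4E2 cells (endogenous ER-alpha, 4×ERE-luciferase), hormone-starved 5 days in charcoal-stripped FBS, were treated with compounds plus 0.1 nM 17beta-estradiol for 22 hr at 37C; viability read in same wells as CellTiter-Fluor live-cell protease fluorescence.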

The target in assay [2] is Androgen receptor (Homo sapiens) (UniProt P10275). The experiment in a line: qHTS assay to identify small molecule antagonists of the androgen receptor (AR) signaling pathway using the MDA cell line in the presence of 0.5 nM R1881 (AID 1259243). Further: nearly all actives have a fitted effect of over 50% in size. Further: potency means the concentration at half of the fitted maximal effect. The procedure, abridged: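 Reporter cells cultured without CO2 receive test chemicals, then 0.5 nM R1881 final; after 16 hr at 37C, ONE-Glo is added and light output recorded.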
Sequence of Androgen receptor (Homo sapiens) (P10275 whole entry, looked up): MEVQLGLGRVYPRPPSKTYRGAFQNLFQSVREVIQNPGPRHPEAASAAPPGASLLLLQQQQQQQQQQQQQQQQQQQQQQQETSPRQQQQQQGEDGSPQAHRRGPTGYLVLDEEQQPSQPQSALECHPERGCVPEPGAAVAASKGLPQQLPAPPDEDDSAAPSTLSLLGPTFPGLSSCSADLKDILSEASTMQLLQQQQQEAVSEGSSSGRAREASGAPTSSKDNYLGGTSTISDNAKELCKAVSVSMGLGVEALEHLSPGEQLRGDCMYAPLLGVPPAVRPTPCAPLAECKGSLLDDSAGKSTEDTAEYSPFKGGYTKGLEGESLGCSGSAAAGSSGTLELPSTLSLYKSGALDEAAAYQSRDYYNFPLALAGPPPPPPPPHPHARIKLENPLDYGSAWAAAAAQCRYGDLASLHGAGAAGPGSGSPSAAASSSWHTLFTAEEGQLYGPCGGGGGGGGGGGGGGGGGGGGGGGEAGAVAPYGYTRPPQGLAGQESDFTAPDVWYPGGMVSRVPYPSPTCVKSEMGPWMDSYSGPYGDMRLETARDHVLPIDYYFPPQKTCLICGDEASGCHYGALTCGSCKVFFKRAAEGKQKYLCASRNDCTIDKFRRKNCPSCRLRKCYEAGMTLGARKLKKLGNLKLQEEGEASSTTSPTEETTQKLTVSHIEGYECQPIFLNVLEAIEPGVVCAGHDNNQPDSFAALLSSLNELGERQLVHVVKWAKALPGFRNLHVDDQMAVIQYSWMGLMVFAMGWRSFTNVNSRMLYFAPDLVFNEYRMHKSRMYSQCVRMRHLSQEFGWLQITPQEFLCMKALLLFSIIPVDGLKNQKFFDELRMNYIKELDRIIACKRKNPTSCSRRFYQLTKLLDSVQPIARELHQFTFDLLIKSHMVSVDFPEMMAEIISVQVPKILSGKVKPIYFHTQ

The nature of assay [3]: qHTS assay to identify small molecule HDAC inhibitors - cell viability counter screen (AID 1259365). Further: series mostly up to about 92 µM; nearly all actives have a fitted effect of over 50% in size. An outline of the steps: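 Wild-type HCT-116 cells were seeded at 1,500 per well, incubated overnight at 37 C, then exposed to compounds in DMSO for 2hr. Viability was read by CellTiter-Glo luminescence after 30min at room temperature.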
The nature of assay [4]: qHTS assay to identify small molecule agonists of the sonic hedgehog signaling (Shh) pathway - cell viability counter screen (AID 1259366). Further: nearly all actives have a fitted effect of over 50% in size. Further: potency means the concentration at half of the fitted maximal effect. The procedure, abridged: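 NIH/3T3-derived 3T3 Gli1-Luc cells (stable Gli1-responsive firefly luciferase reporter) were seeded, rested 4 hr at 37 C/5% CO2, then exposed to compounds in DMSO for 24 hr; viability was read by CellTiter-Fluor fluorescence in the same wells.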

Assay [5] is described as follows: qHTS assay to identify small molecule antagonists of the sonic hedgehog signaling (Shh) pathway - cell viability counter screen (AID 1259367). Further: nearly all actives have a fitted effect of over 55% in size. Further: potency means the concentration at half of the fitted maximal effect. An outline of the steps:
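Cells: 3T3 Gli1-Luc, 2,000/well, 4 hr pre-incubation. Compounds in DMSO, then conditioned medium. Incubation 24 hr, 37C, 5% CO2. CellTiter-Fluor at 23 hr, 1 hr, fluorescence.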

A short description of assay [6]: qHTS assay to identify small molecule agonists of the sonic hedgehog signaling (Shh) pathway (AID 1259368; calls by dose curve; further: series mostly up to about 92 µM; nearly all actives have a fitted effect of over 15% in size). The procedure, abridged: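 A Gli1 transcriptional response element controlled firefly luciferase in 3T3Gli1-Luc cells. Compounds and a positive control were added 4 hr after plating, and cells were incubated a further 24 hr at 37 C before luminescence detection.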

Assay [7] addresses Androgen receptor (Homo sapiens) (UniProt P10275). Nature of the assay: qHTS assay to identify small molecule agonists of the androgen receptor (AR) signaling pathway in the presence of an antagonist (AID 1259381; calls by dose curve; further: nearly all actives have a fitted effect of over 15% in size). An outline of the steps:
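Test compounds at 15 concentrations were incubated for 16hr with MDA-kb2 reporter cells in presence of 3.0uM nilutamide (final). Signal: ONE-Glo luciferase luminescence.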

A short description of assay [8]: qHTS assay to identify small molecule antagonists of the estrogen receptor beta (ER-beta) signaling pathway - cell viability counter screen (AID 1259382). Further: nearly all actives have a fitted effect of over 55% in size. Further: potency means the concentration at half of the fitted maximal effect. The procedure, abridged:
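In this multiplexed counter screen, cells were seeded at 2,000 per well in medium with 2% charcoal-stripped FBS and incubated 6 hr before compound and 1nM final E2 were added. Sixteen hours later, ATP-based luminescence reported viability.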

Assay [9] deals with Estrogen receptor (Homo sapiens) (UniProt P03372). The experiment in a line: qHTS assay to identify small molecule agonists of the estrogen receptor alpha (ER-alpha) signaling pathway in the presence of an antagonist (AID 1259383; calls by dose curve; further: top concentration of the series differs between compounds; nearly all actives have a fitted effect of over 15% in size). The procedure, abridged: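 Stably transfected VM7Luc4E2 reporter cells, kept 5 days in charcoal-stripped serum, received ICI-182,780 at 10.0nM final before compound addition. Following 22hr incubation at 37C and 5% CO2, luciferase signal was read by luminescence.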
Sequence of Estrogen receptor (Homo sapiens) (P03372 whole entry, looked up): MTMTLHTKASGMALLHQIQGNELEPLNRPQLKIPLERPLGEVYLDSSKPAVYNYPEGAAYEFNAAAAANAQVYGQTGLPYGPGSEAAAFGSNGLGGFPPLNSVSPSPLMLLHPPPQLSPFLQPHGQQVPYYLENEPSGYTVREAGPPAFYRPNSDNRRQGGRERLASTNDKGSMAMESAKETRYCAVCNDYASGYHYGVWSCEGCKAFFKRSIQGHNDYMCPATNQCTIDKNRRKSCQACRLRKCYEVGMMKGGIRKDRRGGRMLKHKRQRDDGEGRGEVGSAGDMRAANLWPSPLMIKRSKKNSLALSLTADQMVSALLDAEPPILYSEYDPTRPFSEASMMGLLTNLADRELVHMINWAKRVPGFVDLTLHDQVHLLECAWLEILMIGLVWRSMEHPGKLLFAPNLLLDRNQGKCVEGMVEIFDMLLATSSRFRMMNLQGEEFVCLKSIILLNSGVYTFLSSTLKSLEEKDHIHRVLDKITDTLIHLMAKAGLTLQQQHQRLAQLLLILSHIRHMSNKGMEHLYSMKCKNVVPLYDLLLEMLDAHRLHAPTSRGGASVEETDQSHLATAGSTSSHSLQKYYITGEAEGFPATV

The nature of assay [10]: qHTS assay to identify small molecule agonists or antagonists of the thyroid stimulating hormone receptor (TSHR) signaling pathway - wild type cell line counter screen (AID 1259384; calls by dose curve). An outline of the steps: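 Counter screen in untransfected Hek293: compounds (15-point titration, triplicate) plus phosphodiesterase inhibitor Ro20-1724 added after 18 h plating; 30 min RT. Intracellular cAMP via competitive d2/cryptate immunoassay, 1 h incubation.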

In assay [11] the target is Thyrotropin receptor (Homo sapiens) (UniProt P16473). The experiment in a line: qHTS assay to identify small molecule antagonists of the thyroid stimulating hormone receptor (TSHR) signaling pathway (AID 1259385; calls by dose curve; further: nearly all actives have a fitted effect of over 20% in size; further: potency means the concentration at half of the fitted maximal effect). The procedure, abridged: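 Antagonist mode: compound-treated TSHR-expressing HEK293 cells were stimulated with 1.5 ng/mL TSH (final) in presence of Ro20-1724 for 30 min at RT. HTRF cAMP detection after 1 h; each compound tested at 15 concentrations, triplicate.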
Sequence of Thyrotropin receptor (Homo sapiens) (P16473 whole entry, looked up): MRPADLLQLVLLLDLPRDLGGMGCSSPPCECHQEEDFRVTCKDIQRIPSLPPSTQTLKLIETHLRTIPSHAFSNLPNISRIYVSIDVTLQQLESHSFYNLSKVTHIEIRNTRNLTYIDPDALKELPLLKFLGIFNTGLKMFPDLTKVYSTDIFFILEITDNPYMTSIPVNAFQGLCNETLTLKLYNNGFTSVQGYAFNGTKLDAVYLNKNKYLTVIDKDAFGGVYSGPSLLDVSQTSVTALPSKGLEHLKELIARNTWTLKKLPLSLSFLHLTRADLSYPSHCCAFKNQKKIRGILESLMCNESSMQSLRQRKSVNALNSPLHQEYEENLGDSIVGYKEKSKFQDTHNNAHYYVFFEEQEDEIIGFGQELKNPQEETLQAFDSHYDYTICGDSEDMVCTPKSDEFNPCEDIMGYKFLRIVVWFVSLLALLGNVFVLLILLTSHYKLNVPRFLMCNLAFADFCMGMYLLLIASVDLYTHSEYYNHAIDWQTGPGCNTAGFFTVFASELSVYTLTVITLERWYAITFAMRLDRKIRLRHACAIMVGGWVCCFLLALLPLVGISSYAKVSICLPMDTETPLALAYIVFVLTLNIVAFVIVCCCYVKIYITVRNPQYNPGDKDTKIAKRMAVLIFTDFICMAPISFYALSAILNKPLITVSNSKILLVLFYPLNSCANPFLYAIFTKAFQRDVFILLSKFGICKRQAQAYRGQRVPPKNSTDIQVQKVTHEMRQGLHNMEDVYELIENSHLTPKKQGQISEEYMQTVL

Assay [12] can be described thus: qHTS assay to identify small molecule phospholipidosis (PLD) inducers (AID 1259344; active means well fitted curve in the direction sought with a large enough effect; an effect the other way counts as inactive or inconclusive). The procedure, abridged: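 Phospholipidosis is scored by imaging LipidTOX-stained pits in HepG2 cells exposed to compound for 24 h at 37 C; pit counts and integrated intensities per well and per cell serve as outputs.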
Assay [13] can be described thus: qHTS assay to identify small molecule HDAC inhibitors (AID 1259364).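 Further: wild-type HCT-116 cells with endogenous class I/II HDAC activity; top concentration of the series differs between compounds; nearly all actives have a fitted effect of over 45% in size.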 An outline of the steps: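 Read-out: luminescence of HDAC-Glo I/II reagent, 30 min RT, reflecting class I/II deacetylase activity in whole HCT-116 cells pre-exposed 2 h to DMSO-dissolved compounds.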
A short description of assay [14]: qHTS assay to identify small molecule antagonists of the sonic hedgehog signaling (Shh) pathway (AID 1259369; calls by dose curve; further: nearly all actives have a fitted effect of over 45% in size; further: potency means the concentration at half of the fitted maximal effect). An outline of the steps:
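For antagonist detection, the reporter line received test compounds together with conditioned medium, incubated 24hr at 37 C, 5% CO2, then luminescence was recorded following 30min room-temperature luciferase reagent incubation.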

The target of assay [15] is Estrogen receptor beta (Homo sapiens) (UniProt Q92731). Nature of the assay: qHTS assay to identify small molecule antagonists of the estrogen receptor beta (ER-beta) signaling pathway (AID 1259378; active means well fitted inhibition curve with a large enough effect in the signal ratio in the repeat runs, not every such curve was filed as active; the % refers to the signal ratio; further: potency means the concentration at half of the fitted maximal effect). An outline of the steps: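 Antagonist mode: compounds added to beta-lactamase reporter HEK293T ER-beta-UAS cells stimulated with E2 (1nM final), 16 hr at 37C. LiveBLAzer B/G FRET substrate, 2 hours room temperature, fluorescence read-out.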
Sequence of Estrogen receptor beta (Homo sapiens) (Q92731 whole entry, looked up): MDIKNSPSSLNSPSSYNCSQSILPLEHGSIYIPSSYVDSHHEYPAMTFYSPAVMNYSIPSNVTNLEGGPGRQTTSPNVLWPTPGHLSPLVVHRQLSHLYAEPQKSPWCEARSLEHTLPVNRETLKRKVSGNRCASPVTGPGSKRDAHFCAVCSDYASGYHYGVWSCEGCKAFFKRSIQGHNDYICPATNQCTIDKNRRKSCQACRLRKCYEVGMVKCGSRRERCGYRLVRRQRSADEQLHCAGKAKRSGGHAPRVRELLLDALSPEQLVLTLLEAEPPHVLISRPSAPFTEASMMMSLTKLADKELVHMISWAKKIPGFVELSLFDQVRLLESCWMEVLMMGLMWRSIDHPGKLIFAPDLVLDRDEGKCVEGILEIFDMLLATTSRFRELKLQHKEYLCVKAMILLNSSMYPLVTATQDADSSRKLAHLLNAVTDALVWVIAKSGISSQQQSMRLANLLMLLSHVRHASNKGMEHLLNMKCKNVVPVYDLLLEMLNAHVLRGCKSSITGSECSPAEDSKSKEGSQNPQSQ

Assay [16] in a line: qHTS assay to identify small molecule agonists of the androgen receptor (AR) signaling pathway in the presence of an antagonist - cell viability counter screen (AID 1259379).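 Further: MDA-kb2 human breast cancer cells carrying an MMTV luciferase reporter; series mostly up to about 92 µM; nearly all actives have a fitted effect of over 25% in size.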 An outline of the steps:
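Seed MDA-kb2 at 3,000 cells/well; incubate 5 hr, 37C, 0% CO2. Add nilutamide to 3.0uM final, then pin compounds at 15 concentrations. Incubate 16 hr. Add CellTiter-Fluor at 15 hr, read fluorescence after 1 hr.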

Assay [17] in a line: qHTS assay to identify small molecule agonists of the estrogen receptor beta (ER-beta) signaling pathway - cell viability counter screen (AID 1259380). Further: nearly all actives have a fitted effect of over 30% in size. Further: potency means the concentration at half of the fitted maximal effect. An outline of the steps:
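CellTiter-Glo read, 30 min RT, same wells as bla assay; cells ER-beta-UAS-bla HEK293T; 16 hr compound, 37C; medium 2% charcoal-stripped FBS.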

A short description of assay [18]: qHTS assay to identify small molecule antagonists of the androgen receptor (AR) signaling pathway using the MDA cell line in the presence of 0.5 nM R1881 - cell viability counter screen (AID 1259242). Further: nearly all actives have a fitted effect of over 45% in size. An outline of the steps:
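Viability of MDA-kb2 cells was multiplexed with the luciferase AR readout; after 16 hr with compounds and R1881 at 0.5 nM final, CellTiter-Fluor fluorescence was recorded.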

Assay [19] concerns the target Estrogen receptor (Homo sapiens) (UniProt P03372). The experiment in a line: qHTS assay to identify small molecule antagonists of the estrogen receptor alpha (ER-alpha) signaling pathway using the BG1 cell line in the presence of 0.1 nM 17-beta-estradiol (AID 1259244). Further: nearly all actives have a fitted effect of over 50% in size. Further: potency means the concentration at half of the fitted maximal effect. An outline of the steps: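 Estradiol at 0.1 nM (final) stimulates the endogenous ER-alpha of VM7Luc4E2 cells carrying an ERE-driven luciferase; compounds are co-incubated 22 h at 37C and luciferase output quantified by luminescence.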

For assay [20], the target named is Estrogen receptor beta (Homo sapiens) (UniProt Q92731). Nature of the assay: qHTS assay to identify small molecule agonists of the estrogen receptor beta (ER-beta) signaling pathway (AID 1259377; active means well fitted activation curve with a large enough effect in the signal ratio in the repeat runs, not every such curve was filed as active; the % refers to the signal ratio; further: potency means the concentration at half of the fitted maximal effect). The procedure, abridged:
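ER-beta-UAS-bla HEK293T (GripTite) cells carrying a UAS-driven beta-lactamase reporter, in medium with 2% charcoal-stripped FBS, were exposed to compounds for 16 hr at 37C; LiveBLAzer B/G FRET substrate was then added and fluorescence read after 2 hours at room temperature.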

Regarding `Oc1c(Cl)c(Cl)cc(Cl)c1Cl`, the Potency entry in assay [1], in assay [3], in [4], in [5], in assay [6] and in [7] was “inactive” in each case. Also, the Potency entry in assay [8], in assay [9] and in [11] was “inactive” throughout. Also, the Potency in assay [2] is 66.7 µM (active). The molecule was classed as inactive in assay [10].

Consider `CC1CCC(C(C)C)C(OC(=O)c2ccccc2N)C1` (centres undefined), for which the Potency entry in assay [1], in assay [12], in [13], in [5], in [6] and in assay [16] was “inactive” throughout. For the same molecule, in assay [9], the Potency entry was “inactive”. Further, the Potency in assay [14] is 26.9 µM (active); in [15] it was 8.51 µM (active); in [17], 30.2 µM (active); in [8] it was 60.3 µM (active); in assay [11] it was 60.3 µM (active). Moreover, the call in assay [10] was inactive.

`Clc1ccc(CSC(Cn2ccnc2)c2ccc(Cl)cc2Cl)cc1` (centres undefined): the Potency result in assay [1], in assay [12], in assay [13], in assay [6] and in assay [14] was “inactive” each time. Moreover, the Potency in assay [5] is 26.6 µM (active); in [17] it was 13.3 µM (active); in assay [8], 13.3 µM (active). In addition, the outcome in assay [10] was inactive.

In the case of `CNC(C)Cc1ccc2c(c1)OCO2` (centres undefined), the Potency entry in [18], in assay [2], in assay [19], in assay [12], in assay [13] and in assay [6] was “inactive” each time. Moreover, the Potency result in [16], in assay [17], in assay [7], in [8] and in [9] was “inactive” in each case. The result in assay [10] was inactive.

For `ClC1=C(Cl)[C@]2(Cl)[C@@H]3[C@@H]4C[C@@H]([C@H]5O[C@@H]45)[C@@H]3[C@@]1(Cl)C2(Cl)Cl`, the Potency entry in assay [1], in assay [12], in [13], in assay [3], in [6] and in [9] was “inactive” in each case. Further, the Potency in assay [19] is 68.6 µM (active); in [14], 21.7 µM (active). The outcome in assay [10] was inactive.

For the molecule `Oc1cccc(-c2ccccc2)c1`, the Potency result in [1], in assay [19], in assay [13], in assay [3], in assay [4] and in [5] was “inactive” in each case. Besides, the Potency result in assay [6], in assay [16], in assay [17], in [8], in assay [9] and in [11] was “inactive” each time. Besides, the Potency in assay [20] is 17.2 µM (active). For the same molecule, in assay [10], the call was inactive.

Turning to `COC[C@H](C)N(C(=O)CCl)c1c(C)csc1C`, the Potency result in assay [1], in assay [19], in assay [13], in assay [3], in [4] and in assay [5] was “inactive” in each case. Moreover, the Potency entry in assay [6], in assay [14], in assay [20], in assay [16], in assay [17] and in assay [8] was “inactive” throughout. Further, in assay [9], the Potency result is “inactive”.

With `CCCN(CC)CC1COC2(CCC(C(C)(C)C)CC2)O1` (centres undefined), the Potency entry in [1], in assay [19], in assay [13], in assay [4], in assay [5] and in assay [6] was “inactive” each time. Also, the Potency result in [20], in [15], in assay [16], in assay [8], in assay [9] and in assay [11] was “inactive” each time. For the same molecule, the molecule was called inactive in assay [10].

Regarding `CCCCN(CCCC)C(=S)[S-].CCCCN(CCCC)C(=S)[S-].[Zn+2]`, the Potency in [1] is 17.2 µM (active); in [19] it was 13.7 µM (active); in [4] it was 5.44 µM (active); in assay [5], 6.85 µM (active); in [17] it was 13.7 µM (active); in assay [8], 30.6 µM (active). In addition, the Potency entry in assay [13], in assay [3], in assay [6] and in [9] was “inactive” throughout.
